Drawing on PubChem BioAssay AID504843 (Broad Institute, 2011), this text covers outcome for 69 compounds.

SMILES strings stand for the structures. The campaign covered roughly 1,200 compounds. About 360 (30%) were called active. The rule behind the calls is not given here. Only a sample is shown. Measured potencies and affinities stand elsewhere.

The experiment is described as follows: bacterial growth inhibition, dose response, counter-screen, BacTiter-Glo luminescence, cherry-picked samples (AID 504843).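 Note: growth measured after 8 h incubation at 30 °C.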 To be noted: BacTiter-Glo ATP luminescence; series mostly up to 15 µM. In general terms: A counterscreen serves to expose hits that act by an unwanted route or on another target.
Take `CCOc1ccc(-c2cn(-c3ccc(OC)cc3)c(SC)n2)cc1`: the call was inactive.

In the case of `COC(=O)C1=CN(C(C)C)C=C(C(=O)OC)C1c1cccc(OC)c1`, the outcome was inactive.

Take `COc1cccc(NC(=O)Nc2cnccn2)c1`: the result was inactive.

As for `CCOc1ccc2[nH]c(C)c(CN3CCCCC3)c(=O)c2c1`, the compound was classed as inactive.

With `CCSC1=C(C#N)C(c2ccc(Cl)cc2)C2=C(CCCC2=O)N1` (centres undefined), the call was inactive.

With `CC(C)N1C(=O)NC2(c3ccccc3)N(C)C(=O)N(C)C12c1ccccc1` (centres undefined), the result was inactive.

Consider `O=C(N1CCCC1)C12CC3CC(C1)CC(C(=O)N1CCCC1)(C3)C2`, for which the result was inactive.

On to `CN(C)c1ccc(C(=O)C(O)c2ccc(C(C)(C)C)cc2)cc1` (centres undefined), for which the call was inactive.

In the case of `CN(C)S(=O)(=O)n1cc(/C=C(\NC(=O)c2ccccc2F)C(=O)N2CCOCC2)c2ccccc21`, the outcome was inactive.

For `CCOc1ccccc1NC(=O)NCc1ccc2c(c1)OCO2`, the outcome was inactive.

`O=C(NCc1ccc2c(c1)OCO2)c1c(O)c2cccc3c2n(c1=O)CCC3`: the outcome was inactive.

Take `COCCNc1nc(N)c([N+](=O)[O-])c(NCC2CCCO2)n1` (centres undefined): the compound was called inactive.

In the case of `Cn1ccc(=Nc2ccc(NC(=O)c3ccc(N=c4ccn(C)c5ccc([N+](=O)[O-])cc45)cc3)cc2)cc1`, the compound was called inactive.

For the compound `Cc1cc(=O)[nH]c(SCC(=O)NCc2ccc3c(c2)OCO3)n1`, the compound was classed as inactive.

As to `Clc1ccccc1CSc1nnc(-c2cccnc2)n1Cc1ccco1`, the compound was called inactive.

Take `N=C(N)c1ccc(/C=C/c2ccc(C(=N)N)cc2O)cc1`: the result was inactive.

In the case of `O=C(C1CCCN(S(=O)(=O)c2cccnc2)C1)N1CCn2c1nc1ccccc12` (centres undefined), the result was inactive.

Regarding `O=C(Nc1ccc2c(c1)OCCO2)c1ccc(Cl)c(S(=O)(=O)N2CCCCC2)c1`, the compound was classed as inactive.

As for `CCOC(=O)c1sc(C)c2c1NC(C)(c1ccccc1)NC2=O` (centres undefined), the outcome was inactive.

Turning to `Cc1c(NC(=O)Nc2ccccc2)cccc1[N+](=O)[O-]`, the result was inactive.

For the compound `COc1ccc(CN2CSC(=S)N(Cc3ccccc3)C2)cc1`, the compound was classed as inactive.

On to `CC(C)(C)c1nnc(NC(=O)NS(=O)(=O)c2ccccc2)s1`, for which the compound was called inactive.

For `Cc1nc(Nc2ccc(Cl)cc2Cl)sc1C(=O)Nc1ccccc1`, the result was inactive.

With `O=C(NCc1cccnc1)C(=O)NCC1OCCN1S(=O)(=O)c1ccc(F)cc1` (centres undefined), the call was inactive.

On to `Cc1cc(C(=O)NNC(=O)c2ccc(F)cc2)c(C)s1`, for which the compound was classed as inactive.

As for `O=C(c1n[nH]c2ccccc12)N1CCOCC1`, the call was inactive.

For the compound `CCN(CC)CC(=O)N(CC(=O)Nc1c(C)cc(C)cc1C)C1CCCCC1`, the outcome was inactive.

In the case of `CCCCN(C)C(=O)c1cc2cc([N+](=O)[O-])cc(OC)c2oc1=O`, the compound was classed as inactive.

Consider `CCOC(=O)c1sc(Nc2nc3ccc(OC)cc3s2)cc1C`, for which the outcome was inactive.

Consider `COc1ccc(S(=O)(=O)N2CCC(C(=O)NCc3cccnc3)CC2)cc1OC`, for which the compound was called inactive.

On to `COc1ccc(OC)c(NC(=O)NCc2cccnc2)c1`, for which the outcome was inactive.

Consider `COc1ccc(C(=O)OC(C)CN2CCN(C)CC2)cc1` (centres undefined), for which the compound was called inactive.

`CC(=O)c1ccc(NC(=O)CSc2nc(N3CCOCC3)nc(N3CCOCC3)n2)cc1`: the call was inactive.

On to `NC(=O)C1CCN(C(=O)CSc2nc3ccccc3o2)CC1`, for which the compound was called inactive.

For the compound `CCCCNC(=O)NNC(=O)c1ccc(F)cc1`, the compound was classed as inactive.

Take `COc1ccc(C2OC(=O)CC2C(=O)NCc2ccc(F)cc2)cc1OC` (centres undefined): the call was inactive.

`CCOC(=O)N1CCN(c2ccc(C(=O)CC)cc2F)CC1`: the outcome was inactive.

In the case of `O=C(O)Cn1cc(C(=S)N2CCOCC2)c2ccccc21`, the call was inactive.

Turning to `O=C(NC(=S)N1CCc2ccccc21)c1ccccc1Cl`, the compound was classed as inactive.

`COCCn1c(=NC(=O)c2ccc3c(c2)OCCO3)sc2cc(S(N)(=O)=O)ccc21`: the call was inactive.

Take `CCOC(=O)C1=C(C)c2ccccc2OC1(C(=O)OCC)C(C)C` (centres undefined): the call was inactive.

On to `CCOc1ccc(S(=O)(=O)Nc2cc(Cl)ccc2O)cc1`, for which the call was inactive.

With `Cc1ccc(NC(=O)CCCc2nc3ccccc3s2)c(O)c1`, the result was inactive.

For the compound `O=C(COc1ccc2c3c(c(=O)oc2c1)CCCC3)NCCCn1ccnc1`, the result was inactive.

Consider `O=C(N/N=C/c1cn(-c2cccs2)nc1-c1ccccc1)c1ccccc1O`, for which the compound was classed as inactive.

Regarding `Oc1c(Cl)cc(Cl)cc1C1Nc2ccccc2-n2cccc21` (centres undefined), the call was inactive.

Consider `COc1ccc(N(C2=NCCCS2)S(=O)(=O)c2ccc(C(C)(C)C)cc2)cc1`, for which the result was inactive.

As for `Cc1cc(C(=O)CN2C(=O)C3CC=CCC3C2=O)c(C)n1-c1ccccc1` (centres undefined), the compound was classed as inactive.

Turning to `C=C(C)CSc1nnc(-c2ccc(OC)c(OC)c2)n1N`, the result was inactive.

Regarding `CCCCOc1ccc(C2CC(=O)N(C)C2=O)cc1` (centres undefined), the result was inactive.

For `CCCCC1C(=O)N(c2ccccc2)N(c2ccc(O)cc2)C1=O` (centres undefined), the result was inactive.

In the case of `CO[C@H]1/C=C/O[C@@]2(C)Oc3c(C)c(O)c4c(O)c(c5c(c4c3C2=O)NC2(CCN(CC(C)C)CC2)N=5)=NC(=O)/C(C)=C\C=C\[C@H](C)[C@H](O)[C@@H](C)[C@@H](O)[C@@H](C)[C@H](OC(C)=O)[C@@H]1C`, the result was inactive.

Consider `CCc1cccc(CC)c1NC(=S)NCC(c1cccnc1)N(C)C` (centres undefined), for which the result was inactive.

Turning to `O=C(CCCn1c(=O)[nH]c2ccsc2c1=O)N1CCCCC1`, the result was inactive.

Consider `CCCCNC(=O)COC(=O)CCC(=O)c1cccs1`, for which the outcome was inactive.

For the compound `Cc1n[nH]c(=O)nc1N1CCc2ccccc2C1`, the call was inactive.

Take `CCOc1nc(Nc2ccc(OC)c(Cl)c2)nc(OCC)n1`: the compound was called inactive.

In the case of `CC1=NN(c2ccccc2)C(=O)C1c1ccccc1` (centres undefined), the compound was classed as inactive.

Turning to `Cc1ccc(OC(=O)c2cc(=O)c3ccccc3o2)cc1`, the result was inactive.

On to `COc1cccc(-c2nn3c(-c4ccccn4)nnc3s2)c1`, for which the outcome was inactive.

Take `Clc1ccc(-c2nnc3c4ccccc4nc(N4CCOCC4)n23)cc1Cl`: the outcome was inactive.

`CC(C)n1ncc2c(C(=O)N3CCN(Cc4ccc(Br)s4)CC3)cc(C3CC3)nc21`: the result was inactive.

As for `CC(=O)c1c(C)[nH]c(C(=O)Nc2ccccc2N2CCOCC2)c1C`, the compound was classed as inactive.

For `Cc1ccc(CS(=O)(=O)CCC(=O)NCCCN2CCCC2)cc1`, the outcome was inactive.

As for `CCCn1c(N)c(C(=O)CSc2nnnn2-c2ccc(O)cc2)c(=O)n(C)c1=O`, the result was inactive.

Turning to `COCC(=O)Nc1ccccc1Br`, the call was inactive.

`CCc1nnc(NC(=O)C2CCC2)s1`: the result was inactive.

For `COc1cc(CN(C2CCCCC2C)S(=O)(=O)c2ccc(S(=O)(=O)NC3CC3)cc2)cc(OC)c1OC` (centres undefined), the compound was classed as inactive.

Take `COc1ccc(-c2cc([C@H]3[C@@H]4C=CCC[C@@]4(C)C(=O)N3Cc3ccccc3)ccc2F)cc1`: the outcome was inactive.
